Hits are enriched below; roughly 22% of the tested compounds scored in any of these assays.
CYP2C19 inhib: blocks human cytochrome P450 2C19; 21% of 96,000 active; inhibition, % at 5 µM; P33261; CYP2C19 Supersomes, luciferin-H EGE luminescence, 30 min;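 active = CYP2C19 inhibition above a set limit at 5 µM in the primary screen, cut at about 50% in these data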;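 note: plate controls were negative control wells for no effect and 2.5 mM tranylcypromine positive control for full effect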
Target sequence (P33261 whole entry, looked up): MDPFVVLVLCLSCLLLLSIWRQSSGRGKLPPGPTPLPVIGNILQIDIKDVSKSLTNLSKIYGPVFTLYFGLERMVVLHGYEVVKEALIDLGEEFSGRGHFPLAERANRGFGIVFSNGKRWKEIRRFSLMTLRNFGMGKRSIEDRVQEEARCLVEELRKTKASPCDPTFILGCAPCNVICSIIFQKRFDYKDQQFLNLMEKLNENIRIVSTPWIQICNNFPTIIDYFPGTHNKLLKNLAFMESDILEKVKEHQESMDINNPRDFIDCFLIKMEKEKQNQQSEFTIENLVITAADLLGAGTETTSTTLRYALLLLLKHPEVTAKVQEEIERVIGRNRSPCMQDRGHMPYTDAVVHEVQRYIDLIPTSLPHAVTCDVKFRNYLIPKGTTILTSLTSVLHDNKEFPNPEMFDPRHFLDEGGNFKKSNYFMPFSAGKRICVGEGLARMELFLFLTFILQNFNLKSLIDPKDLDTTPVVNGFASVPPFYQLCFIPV
cytoskel mod: cytoskeleton assembly modification | HUVEC TNFa F-actin phalloidin imaging, high content | inhibition, % at 2 µM | 0.18% of 91,000 active | AID 836;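 active = inhibition above the batch mean plus 3 SD and confirmed as a hit by visual image inspection, cut at about 30% in these data, passing the limit was not always enough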
CYP2C9 inh: blocks human cytochrome P450 2C9 | inhibition, % at 5 µM | CYP2C9 Supersomes, luciferin-H conversion, luminescence | 20% of 96,000 active;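 active = blocking of liver enzyme CYP2C9 beyond about 50% at 5 µM, limit read from the data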
E-sel TNF inh: TNF alpha driven E-selectin expression inhibition | 0.71% of 120,000 active | HUVEC TNFa-induced E-selectin immunofluorescence, high content | inhibition, % at 2 µM | AID 1246;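 active = inhibition above the batch mean plus 3 SD, and confirmed as a hit on visual image review, cut at about 43% in these data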;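 note: 0% = TNF-stimulated DMSO wells and 100% = unstimulated control wells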
CYP2C9 act: increases human cytochrome P450 2C9 activity. 1.4% of 96,000 active. activation factor at 5 µM. P11712. recombinant CYP2C9, luciferin-H conversion, luminescence; stronger effect = higher value; factor 1 = untreated enzyme, 0 = blocked;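 active = activation factor of 2 or more for CYP2C9 at a 5 µM dose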;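 note: 0 = sulfaphenazole-blocked wells and 1 = vehicle-only wells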
CYP2C19 activ: cytochrome P450 2C19 (human) activation | P33261 | recombinant CYP2C19, luciferin-H EGE luminescence; stronger effect = higher value; 0 = fully inhibited enzyme, 1 = untreated enzyme | activation factor at 5 µM | 96,000 tested, under 10 active | AID 1025;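 active = activation factor of at least 2 at 5 µM in the primary screen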;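 note: 0 = wells with 2.5 mM tranylcypromine and 1 = vehicle-only wells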
* hit, by the source's call; nt = no result shown.

SMILES | CYP2C19 inhib | cytoskel mod | CYP2C9 inh | E-sel TNF inh | CYP2C9 act | CYP2C19 activ
Cc1cccc(N2CCN(C(=O)Cn3c(=O)[nH]c4ccsc4c3=O)CC2C)c1 (configuration not stated) | 59.4* | -22.1 | 37.4 | -30.7 | 0.6 | 0.4
CCC(=O)N1CCc2cc(S(=O)(=O)NC(CC(C)C)C(=O)N3CCc4ccccc43)ccc21 (configuration not stated) | 52.0* | nt | 24.3 | -14.7 | 0.8 | 0.5
COc1cc(C)c(C)cc1S(=O)(=O)N1CCN(Cc2ccc3c(c2)OCO3)CC1 | 61.9* | 13.5 | -2.2 | -10.9 | 1 | 0.4
COc1ccc(C(=O)Nc2ncc(C)s2)cc1S(=O)(=O)N1CCCC1 | nt | nt | nt | 50.5 | nt | nt
Cc1ccc(CN2CCSc3ccc(C(=O)N4CCN(c5ncccn5)CC4)cc32)cc1 | 97.0* | nt | 92.6* | -32.9 | 0.1 | 0
O=C(NCc1cccs1)C(NS(=O)(=O)c1cccc2nsnc12)c1ccccc1 (configuration not stated) | 30.1 | -12.9 | 55.1* | 0.5 | 0.4 | 0.7
COc1cc(-c2nnc(SCC3(c4ccccc4)OCCO3)o2)cc(OC)c1OC | 76.3* | -2.7 | -64.7 | -38.1 | 1.6 | 0.2
N=C1C(c2nc3ccccc3s2)=C(O)CN1Cc1ccccc1 | nt | -16.1 | nt | -6.5 | nt | nt
Cc1cccc(OCCCC(=O)Nc2ccc(N3CCOCC3)cc2)c1 | 38.7 | -10.8 | 47.6 | -6.5 | 0.5 | 0.6
COc1ccc2c(c1)CC(C1(O)C(=O)N(C)c3ccccc31)C2=O (configuration not stated) | 77.4* | nt | 21.7 | -35.4 | 0.8 | 0.2
O=C(N/C(=C\c1cccnc1)C(=O)N1CCOCC1)c1cccc(Br)c1 | 5.7 | 1.1 | 6.2 | -16.8 | 0.9 | 0.9
CSCCC(=O)N1C(C)CCCC1C(=O)O (configuration not stated) | -2.9 | nt | 2.0 | 7.6 | 1 | 1
CN(C(=O)CSc1nc(N)nn1-c1ccccc1)c1ccccc1 | 84.4* | -1.3 | 33.0 | 8.3 | 0.7 | 0.2
COc1ccccc1N(C)S(=O)(=O)c1ccc(C(=O)Nc2nc(C)cs2)cc1 | nt | nt | nt | 13.0 | nt | nt
COCCN1C(=O)c2ccc(C(=O)NCc3cccnc3)cc2C1=O | -3.8 | -0.6 | -1.7 | -12.2 | 1 | 1
Cc1cccc(C(=O)Nc2sc(C)c(-c3ccccc3)c2C#N)c1 | 38.5 | -7.0 | 19.0 | 16.2 | 0.8 | 0.6
Cc1nc(SCc2ccc(Br)cc2)[nH]c(=O)c1C | 47.1 | -24.1 | 31.9 | 15.2 | 0.7 | 0.5
C=CCN(C(=O)COc1ccccc1)c1nnc(-c2ccncc2)s1 | 87.2* | -19.8 | 51.5* | -7.2 | 0.5 | 0.1
CC(=O)OC1c2ccccc2C(=O)N1Cc1ccccc1Cl (configuration not stated) | 98.9* | -0.7 | -17.9 | nt | 1.2 | 0
COc1ccccc1NC(=O)N1CCC(C(=O)c2ccc(F)cc2)CC1 | 32.0 | 0.3 | -237.4 | -0.1 | 3.4* | 0.7
CC(C)OC(=O)CN1C(=O)C(C)(C)Oc2ccc(C(=O)NC3CC3)cc21 | 12.4 | nt | 34.2 | -16.6 | 0.7 | 0.9
Cc1cc(C(=O)c2ccccc2)nc2ccccc12 | 68.0* | 8.9 | -215.6 | 1.9 | 3.2* | 0.3
CC1CCc2c(sc3ncn4c(SCC(=O)NCc5ccco5)nnc4c23)C1 (configuration not stated) | 36.2 | 3.5 | 58.1* | -6.7 | 0.4 | 0.6
Clc1ccc(-c2nnc3sc(-c4ccc(Br)o4)nn23)cc1 | 33.3 | -5.3 | 15.0 | 12.7 | 0.8 | 0.7
CC1CN=C(N(C(=O)Nc2ccccc2)C(C)C)S1 (configuration not stated) | nt | -3.5 | nt | 12.0 | nt | nt
SMILES | CYP2C19 inhib | cytoskel mod | CYP2C9 inh | E-sel TNF inh | CYP2C9 act | CYP2C19 activ
Cc1[nH]c2ccccc2c1/C=N/NC(=O)Cc1cccs1 | nt | nt | nt | -15.3 | nt | nt
COc1ccc(S(=O)(=O)NCC2CCC(C(=O)NCc3ccco3)CC2)cc1 (configuration not stated) | -3.6 | 0.4 | 10.7 | nt | 0.9 | 1
Cn1c(SCC(=O)N2c3ccccc3Sc3ccccc32)nnc1-c1ccco1 | 67.7* | 7.7 | 69.8* | -3.5 | 0.3 | 0.3
CC(=O)c1cccc(S(=O)(=O)NCC(c2ccco2)N2CCCCC2)c1 (configuration not stated) | 75.3* | -13.8 | 8.7 | 29.3 | 0.9 | 0.2
O=C(NNC(=O)c1ccccc1Br)c1ccc(SCC2CCCO2)c([N+](=O)[O-])c1 (configuration not stated) | 7.9 | 13.0 | 61.9* | -7.4 | 0.4 | 0.9
CC(C)CC(/C(O)=C(\C#N)c1nc2ccccc2[nH]1)N1C(=O)c2ccccc2C1=O (configuration not stated) | 96.2* | -21.5 | 94.7* | -51.3 | 0.1 | 0
COc1ccc2nc(NNC(=O)C3COc4ccccc4O3)sc2c1 (configuration not stated) | nt | nt | nt | -20.1 | nt | nt
Cc1ncc(S(=O)(=O)c2ccccc2)c(-c2ccc(Cl)cc2Cl)n1 | 73.3* | nt | 2.4 | -32.3 | 1 | 0.3
N#Cc1nc(COc2ccc(Cl)cc2Cl)oc1N1CCOCC1 | 70.5* | 5.6 | 43.9 | nt | 0.6 | 0.3
CCCOc1ccc(C(C)=O)cc1CSc1nc(O)cc(=O)[nH]1 | 8.9 | -17.6 | 74.6* | 17.4 | 0.3 | 0.9
O=C(Nc1nnc(Cc2ccc(Cl)cc2)s1)c1ccco1 | 17.9 | -1.9 | 63.1* | -0.6 | 0.4 | 0.8
CN(C)S(=O)(=O)c1ccc(/C(O)=C2/C(=O)C(=O)N(Cc3cccnc3)C2c2ccco2)cc1 (configuration not stated) | -0.6 | -16.0 | 25.7 | 7.2 | 0.7 | 1
CCOC(=O)N1CCN(C(=O)c2cccn3c(=O)c4cc(Cl)ccc4nc23)CC1 | 27.1 | 3.7 | 39.8 | nt | 0.6 | 0.7
CC1=CC(C)(C)N2C(=O)C3(C(C#N)=C(N)OC4=C3C(=O)CC(C)(C)C4)c3cccc1c32 (configuration not stated) | 5.1 | 28.3 | 5.7 | nt | 0.9 | 0.9
O=S(=O)(c1ccccc1)N1CCn2c(nc3ccccc32)C1 | 71.1* | 12.6 | 24.2 | nt | 0.8 | 0.3
Cc1ccc(N(CC(=O)Nc2ccc(F)cc2)S(=O)(=O)N2CCCC2)cc1 | 33.9 | -1.6 | 62.1* | -10.5 | 0.4 | 0.7
COc1ccccc1NC(=O)N1CCCC1C(=O)Nc1ccc2c(c1)OCO2 (configuration not stated) | nt | 7.5 | nt | -4.8 | nt | nt
O=C(CS(=O)(=O)c1ccc2ccccc2c1)Nc1ccccc1Cl | nt | nt | nt | -13.8 | nt | nt
COc1cccc(C(=O)NC2CC3CCCC(C2)N3CC(=O)Nc2ccc(N(C)C)cc2)c1 (configuration not stated) | 38.4 | -8.6 | 78.9* | -1.0 | 0.2 | 0.6
COC(=O)/C=C/c1ccsc1NC(C)=O | nt | nt | nt | 5.7 | nt | nt
CNCC(C)COc1ccccc1OCc1ccccc1 (configuration not stated) | nt | nt | nt | 9.1 | nt | nt
Cc1nc(SCC(=O)c2cccs2)c2oc3ccccc3c2n1 | 25.8 | -7.4 | 63.8* | 12.2 | 0.4 | 0.7
CC(C)Oc1ccc2c3c(c(=O)oc2c1)CCC3 | 78.6* | 10.4 | 24.3 | -4.5 | 0.8 | 0.2
COc1ccc(NC(=O)COC(=O)c2c3c(nc4ccccc24)CCCC3)cc1 | 14.6 | 11.3 | 28.7 | nt | 0.7 | 0.9
CC(=O)N(CCN(C(C)=O)c1ccccc1)c1ccccc1 | 72.8* | 0.7 | -21.4 | -15.3 | 1.2 | 0.3
COc1ccc2c(c1)CC/C2=N\NC(=O)c1ccccc1 | nt | nt | nt | -14.6 | nt | nt
Cc1ccc(C(=O)NC2CCCCC2)cc1 | 13.8 | -18.6 | -4.8 | 1.0 | 1 | 0.9
COC(=O)c1ccccc1NC(=O)C1CCCN(S(=O)(=O)c2ccc(F)cc2)C1 (configuration not stated) | 90.3* | -8.3 | 79.7* | 20.9 | 0.2 | 0.1
